Only a selection was taken, and hits are over-represented in it overall.
VCAM1 pot: TNF alpha stimulated VCAM1 expression potentiation. HUVEC TNFa-stimulated VCAM-1 immunofluorescence, high-content imaging; scaled per plate to unstimulated/TNFa-only wells. activation, % at 2 µM. 93,000 tested, 0.19% active;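 active = activation above the screen mean plus 3 SD, with well images confirming the hit on visual review, cut at about 28% in these data, passing the limit was not always enough; inconclusive = activation above that limit but images do not confirm it; inactive = activation not above that limit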;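 also: signal is the number of cytoplasmic VCAM-1 stained grains per positive cell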
VCAM1 pot conf: potentiators of TNFa-induced VCAM1 expression, confirmation, imaging, HUVEC, triplicate retest | shares compounds with VCAM1 pot | HUVEC TNFa-stimulated VCAM-1 immunofluorescence imaging | activation, % at 2 µM | 230 tested, under 10 active | AID 1034;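 active = activation above 30% in triplicate retests at 2 µM, then confirmed by visual review of the well images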;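 also: scaled per plate between unstimulated and TNFa-stimulated DMSO control wells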
* hit, by the source's call.

For CC(=O)Oc1ccc2cc(-c3nc4ccccc4n3C)c(=O)oc2c1 the results were VCAM1 pot 48* and VCAM1 pot conf -15.
O=C1Nc2ccccc2C(=O)C1(Cl)Cc1ccccc1 (stereo not given) was read as VCAM1 pot -7.
`C=CCc1c(C)nc(SC)nc1Nc1ccc(C)cc1` gave VCAM1 pot 0.
O=C(Cc1ccccc1)Nc1ccc2oc(-c3cccnc3)nc2c1 was read as VCAM1 pot 2.
`N#CC(C#N)=CC1=C2OC(c3ccccc3)=CC(c3ccccc3)=C2CCC1` gave VCAM1 pot -8.
Screening CN(C)CCCN1C(=O)CSC1c1ccccc1 (stereo not given) returned VCAM1 pot -7.
C=CCn1c(CCNC(=O)c2ccccc2F)nnc1SCC(=O)Nc1nc(C)cs1 was read as VCAM1 pot -9.
CCOC(=O)Cc1csc(NC(=O)CSc2nc(N)c3c(C)c(C)sc3n2)n1 was read as VCAM1 pot 33* and VCAM1 pot conf -14.
`O=C(CN1C(=O)NC2(CCCC2)C1=O)Nc1ccccc1F` gave VCAM1 pot 1.
`O=C(COc1ccc(Br)cc1)Nc1ccc(-c2nnc(-c3ccco3)o2)cc1` gave VCAM1 pot -2.
Cc1ccc(S(=O)(=O)c2cc3c(=O)n4ccccc4nc3n(Cc3ccco3)c2=N)cc1 was read as VCAM1 pot -20.
For O=C(NCc1ccco1)c1sc2cc(F)ccc2c1Cl the results were VCAM1 pot 44* and VCAM1 pot conf -10.
Screening COc1cccc(OC)c1NC(=O)CN1CCC(NC(=O)c2cccc(F)c2)CC1 returned VCAM1 pot -100.
For CCOC(=O)Cc1csc(NC(=O)CSc2nnnn2-c2ccc(C)cc2C)n1 the results were VCAM1 pot -3.
O=C(CN1CCN(CC(=O)Nc2ccccc2Cl)CC1)Nc1ccc2c(c1)OCCO2 was read as VCAM1 pot -8.
`O=C(CN1CCC(n2nnc3ccccc32)CC1)Nc1ccc2c(c1)CCC2` gave VCAM1 pot inconclusive and VCAM1 pot conf -14.
CCN1CCN(C(c2cccs2)C(C)NS(=O)(=O)c2ccc(Br)cc2)CC1 (stereo not given) was read as VCAM1 pot 4.
For O=C(OCCCN=C1NS(=O)(=O)c2ccccc21)C1CC(=O)N(c2ccc(Cl)cc2)C1 (stereo not given) the results were VCAM1 pot 5.
For CC1=C(C)/C(=N/OC(=O)c2cccc([N+](=O)[O-])c2)C=CC1=O the results were VCAM1 pot 26.
CCOC(=O)C1CCN(c2c(NCCCN(CC)c3ccccc3)c(=O)c2=O)CC1 was read as VCAM1 pot -24.
`CCCOC(=O)Nc1cc(OC)c(Cl)cc1OC` gave VCAM1 pot -5.
For COC1(c2ccccc2)NC(=S)NN=C1c1ccccc1 (stereo not given) the results were VCAM1 pot -100.
Screening Cc1nc2ccc(F)cc2cc1C(=O)NCC1CCCO1 (stereo not given) returned VCAM1 pot -12.
For CCOC(=O)CNC(=O)c1cc(C)oc1C the results were VCAM1 pot -3.
`Cc1cccc(CCNC(=O)CN(C)S(=O)(=O)c2ccc3c(c2)c(=O)n(C)c(=O)n3C)c1` gave VCAM1 pot -1.
`O=C(CCN1CCc2ccccc21)c1ccc2c(c1)OCCO2` gave VCAM1 pot 67* and VCAM1 pot conf 0.
Screening CCN1C(=O)/C(=C/C=C2/SCCN2C)SC1=S returned VCAM1 pot 4.
CCOC(=O)C1CCN(C(=O)C2CCN(c3nc4ccc(OC)cc4s3)CC2)CC1 was read as VCAM1 pot 114* and VCAM1 pot conf -3.
For Cn1c(-c2ccc3c(c2)OCO3)cnc1NCc1ccccc1 the results were VCAM1 pot 51* and VCAM1 pot conf -10.
`CCOC(=O)c1c(C)c(C(=O)N2CCc3ccccc3C2)c(C)n1CC` gave VCAM1 pot 7.
`Clc1ccc2nc(C3CCN(Cc4nnnn4C4CCCCC4)CC3)[nH]c2c1` gave VCAM1 pot 60* and VCAM1 pot conf -4.
`O=Nc1c(O)n(Cc2ccc(Cl)cc2Cl)c2ccccc12` gave VCAM1 pot 38.
Screening O=c1c(Cl)c(NCCO)ncn1-c1ccccc1 returned VCAM1 pot -9.
Screening COC(=O)c1ccc(C)c(NS(=O)(=O)c2ccc(OC)cc2)c1 returned VCAM1 pot 32* and VCAM1 pot conf -59.
Cc1cc(N2CCOCC2)nc(SCc2ccc(Cl)cc2Cl)n1 was read as VCAM1 pot -6.
Cc1ccc(N2C(=O)c3ccc(C(=O)N4CCN(c5cccc(C)c5C)CC4)cc3C2=O)cc1 was read as VCAM1 pot -17.
For Cc1cc(C(=O)CN2C(=O)c3ccccc3C2=O)c(C)n1C1CC1 the results were VCAM1 pot 129* and VCAM1 pot conf -14.
For CC(C)(C)C(=O)Nc1ccccc1N1CCN(C(=O)c2ccc(Cl)cc2)CC1 the results were VCAM1 pot -6.
Cc1nc2ncnn2c(N2CCN(C(=O)Cc3cccs3)CC2)c1C was read as VCAM1 pot -1.
CCc1nc(SCC(=O)c2cccs2)c2oc3ccccc3c2n1 was read as VCAM1 pot 28* and VCAM1 pot conf -14.
For CCOC(=O)Cn1nc(C)n(-c2ccc(C(C)C)cc2)c1=O the results were VCAM1 pot 4.
For CCN(C(=O)c1cccc(F)c1)c1ccccc1C the results were VCAM1 pot -9.
`CCc1nnc(SCC(=O)N2CCCc3ccccc32)nc1CC` gave VCAM1 pot inconclusive and VCAM1 pot conf -22.
COc1cccc(-c2cc(N)nn2C(=O)Nc2ccc(Cl)cc2)c1 was read as VCAM1 pot -8.
`CCOC(=O)c1cc2nc(Nc3ccc(OC)cc3)sc2s1` gave VCAM1 pot 29.
`COC(=O)C1=C(C(=O)OC)SC(=C2C(=S)C(C)(C)N(C(=O)CC(C)C)c3ccccc32)S1` gave VCAM1 pot -8.
Screening C=CCn1c(COc2ccc3c(c2)CCCC3)nnc1SCC(=O)Nc1cccc(SC)c1 returned VCAM1 pot 3.
`COc1ccc(S(=O)(=O)N(C)CC(=O)NCc2cccnc2)cc1Cl` gave VCAM1 pot -1.
`CCOc1ccc(S(=O)(=O)N(CC(=O)N/N=C/c2cccs2)c2ccc(C)cc2)cc1` gave VCAM1 pot 9.
`O=C(C1CCCN(S(=O)(=O)Cc2ccccc2)C1)N1CCCCC1` (stereo not given) gave VCAM1 pot 10.
Screening COC(=O)c1ccc(CSc2nc(N3CCOCC3)c3c(c2C#N)CC(C)(C)OC3)o1 returned VCAM1 pot -1.
For COc1cccc(-c2nnn(CC(=O)Nc3cc(OC)c(NC(=O)c4ccco4)cc3OC)n2)c1 the results were VCAM1 pot 3.
For Cc1ccc(S(=O)(=O)NC(=O)Nc2cc(C)ccc2F)cc1 the results were VCAM1 pot 2.
